Experimental data published in PubChem BioAssay (Tox21).
Inconclusive results are not listed. Activity calls are given as the source filed them. Calls follow the shape of the dose curve; as a rule, active = well fitted cell-killing curve with a large enough effect in the repeat runs; inconclusive = weak or mixed curves, or effect the other way; inactive = flat fitted curve, though single readings scatter.

Test: qHTS assay to identify small molecule agonists of the sonic hedgehog signaling (Shh) pathway - cell viability counter screen (AID 1259366); also: nearly all actives have a fitted effect of over 50% in size
Conditions: NIH/3T3 Gli1-Luc viability, CellTiter-Fluor, 24 h; series mostly up to 92.4 µM; viability change, negative = cytotoxic: at the top concentration
Text: National Center for Advancing Translational Sciences [NCATS]
NIH Chemical Genomics Center [NCGC]
U.S. Environmental Protection Agency [EPA]
National Institutes of Environmental Health Sciences [NIEHS]
National Toxicology Program [NTP]
U.S. Food and Drug Administration [FDA]
The sonic hedgehog (Shh) pathway is essential for normal embryonic development. Dysregulation of the Shh pathway can cause severe developmental defects in organs. Therefore chemicals that interfere with the pathway are potential developmental toxicants. A cell line designated 3T3Gli1-Luc (DMB/OARSA/CFSAN/FDA, Laurel, MD), a NIH/3T3 derived clone containing stably integrated Gli1-Luc reporter is used to detect chemical interference of the Shh pathway, by changes in the expression of the firefly Luc gene under the control of the Gli1 transcriptional response element. This cell line was used to screen Tox21 libraries for identifying and prioritizing the potential developmental toxicants that interfere Shh pathway. The cytotoxicity of the compounds was tested in parallel by measuring the cell viability using CellTiter-Fluor assay system (Promega, Madison, WI) in the same wells.
Tox21 Assay Protocol Summary:
3T3 Gli1-Luc cells were dispensed at 2,000 per well in 5uL of culture medium into white solid bottom 1536-well plates (Greiner Bio-One, Monroe, NC) using a Multidrop Combi (Thermo Scientific, Waltham, MA) dispenser. The assay plates were incubated at 37 C and 5% CO2 for 4hr, and then 23nL of compounds dissolved in DMSO and positive control were transferred using a Pintool station (Wako, San Diego, CA). The assay plates were incubated at 37C and 5% CO2 for 24hr. For viability read, after 23hr of compound treatment, 1uL of CellTiter-Fluor reagent (Promega Corporation, Madison, WI) was added to each well of the assay plates using Flying Reagent Dispenser (FRD, Aurora Discovery, San Diego, CA) and incubated the assay plates at 37C for 1hr. The fluorescence signal was quantified using a ViewLux plate reader (Perkin Elmer, Shelton, CT).
% is scaled to controls: 0 for no effect and ±100 for the full control effect; potency is read from the fitted curve at half-maximal effect.

Structure (SMILES)	Potency	viability change, negative = cytotoxic
Nc1cc(Cl)cc(C(=O)O)c1Cl	inactive	–
CN(C1CCCCC1)C1CCCCC1	–	1.55% (inactive)
CC(C)(c1ccccc1)c1cc(-n2nc3ccccc3n2)c(O)c(C(C)(C)c2ccccc2)c1	–	1.59% [at 42.5 µM] (inactive)
CCC1(C2=NCCN2)Cc2ccccc2O1 (stereo not given)	–	0.893% [at 42.5 µM] (inactive)
C=CCOCC1CO1 (stereo not given)	–	0.461% (inactive)
CC(C)(C)N(NC(=O)c1ccc(Cl)cc1)C(=O)c1ccccc1	2710 nM (active)	–
O=C(NC(=O)c1cc(F)c(F)cc1Cl)Nc1cc(F)ccc1N1CCC(C(=O)O)CC1	–	25.1% [at 42.5 µM] (inactive)
CCCCCl	–	0.299% (inactive)
CCCCC1C(=O)NC(=O)N(C2CCCCC2)C1=O (stereo not given)	–	-0.383% [at 42.5 µM] (inactive)
CCCCCCCCCCCCN(C)C	–	8.55% (inactive)
Clc1ccc(Cl)c(Cl)c1	inactive	–
CC(Cl)C(=O)O (stereo not given)	–	-2.94% (inactive)
COC1=CC(=O)O[C@@H](/C=C/c2ccc3c(c2)OCO3)C1	–	7.72% (inactive)
CCCC(C)(COC(N)=O)COC(=O)NC(C)C (stereo not given)	inactive	–
C[C@]12CC[C@H]3[C@@H](CCC4=CC(=O)CC[C@@H]43)[C@@H]1CC[C@@H]2OC(=O)CCc1ccccc1	–	9.93% [at 42.5 µM] (inactive)
CCC(C)(C)O	–	3.37% (inactive)
O=C([O-])c1ccccn1.O=C([O-])c1ccccn1.O=C([O-])c1ccccn1.[Cr+3]	–	15.9% (inactive)
C[N+]1(CCF)[C@@H]2CC[C@H]1CC(OC(=O)C(O)(c1ccccc1)c1ccccc1)C2 (stereo not given in full)	–	1.46% [at 42.5 µM] (inactive)
C#C[C@]1(O)CC[C@H]2[C@@H]3CCC4=CC(=O)CCC4=C3C=C[C@@]21CC	–	8.06% [at 42.5 µM] (inactive)
CNC(=O)Oc1cccc(N=CN(C)C)c1	–	-3.08% (inactive)

Structure (SMILES)	Potency	viability change, negative = cytotoxic
C#CC(O)(C=CCl)CC (stereo not given)	–	1.47% [at 42.5 µM] (inactive)
CC(C)CCCCCCCOC(=O)c1ccccc1C(=O)OCCCCCCCC(C)C	–	0.834% (inactive)
C[N+]1(CCC(C(N)=O)(c2ccccc2)c2ccccc2)CCCCC1	–	-1.16% [at 42.5 µM] (inactive)
COc1ccccc1N1CCNCC1	–	11.3% [at 42.5 µM] (inactive)
CC(Oc1cccc(Cl)c1)C(=O)O (stereo not given)	–	-0.181% (inactive)
OCCCl	–	1.43% (inactive)
CCOC(=O)c1cncn1C(C)c1ccccc1 (stereo not given)	–	1.75% [at 42.5 µM] (inactive)
CCOP(=O)(SC(C)CC)N1CCSC1=O (stereo not given)	–	-12.4% (inactive)
COc1cc(CC(C)N)c(OC)cc1Br (stereo not given)	–	-2.56% (inactive)
CCOC(=O)NC(O)C(Cl)(Cl)Cl (stereo not given)	–	3.02% [at 42.5 µM] (inactive)
CC[N+]1(CCOC(=O)C(O)(c2ccccc2)c2ccccc2)CCCCC1	–	5.09% [at 42.5 µM] (inactive)
OCC1CO1 (stereo not given)	inactive	–
C[C@]12C=CC3=C4CCC(=O)C=C4CC[C@H]3[C@@H]1CC[C@@H]2O	inactive	–
O=CC=O	–	-4.44% (inactive)
CCC1CCC(=O)O1 (stereo not given)	–	1.07% (inactive)
O=C1CC[C@@]2(O)[C@H]3Cc4ccc(O)c5c4[C@@]2(CCN3CC2CC2)[C@H]1O5	–	5.46% [at 42.5 µM] (inactive)
CCCCCCCCCCCCCCCl	–	8.76% (inactive)
O=C(O)c1ccc(=O)[nH]c1	–	2.83% [at 42.5 µM] (inactive)
C=CC(=O)NC(C)(C)CC(C)=O	–	1.4% (inactive)
CC(O)CN1CCN(CC(=O)[O-])CCN(CC(=O)[O-])CCN(CC(=O)[O-])CC1.[Gd+3] (stereo not given)	–	5.4% [at 42.5 µM] (inactive)
